Measurements as given in PubChem BioAssay.
For part of these data: Potency and affinity values are given separately. Active and inactive are the calls of the source.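 The calls were made as follows, unless noted: active = primary screen inhibitor hit that blocks the TRPC4 channel at some tested dose, yielding a dose curve; inactive = the rest.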

Tests used:
[1] = system: TRPC4 beta (transient receptor potential cation channel C4), mouse; experiment: TRPC4 cation channel opening, retest – cell-based, Fluo4 calcium, HEK293 TRPC4beta/mu-opioid, duplicates, 10 µM, confirmation (AID 2426;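 active = fluorescence ratio normalized to control raised more than 50% in primary screen plus both repeat runs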;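 as to activation: percent rise of integrated ratio over buffer wells lacking compound which define 0%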); conditions: Fluo4 calcium fluorescence, at 10 µM; active compounds read high
[2] = system: transient receptor potential cation channel C4 beta (TRPC4), mouse; experiment: TRPC4 cation channel opening, second retest – cell-based, second round, Fluo4, HEK293 TRPC4beta/mu-opioid, 1 µM, confirmation (AID 2461;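 active = primary screen active and over 50% activation in each of two duplicate runs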;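 as to activation: 0% = wells without test compound as baseline of integrated fluorescence ratio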); conditions: Fluo4 calcium fluorescence, at 1 µM; active compounds read high
[3] = system: TRPC4 (transient receptor potential cation channel C4 beta), mouse; experiment: potentiation of DAMGO EC20 TRPC4 response – cell-based, second round, Fluo-4, HEK293 TRPC4beta/mu-opioid, 1 µM, confirmation (AID 2554;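 active = primary screen hit whose fluorescence ratio, in both repeats, exceeds the weak agonist control mean by 3 SD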); conditions: DAMGO EC20, Fluo-4 calcium flux, at 1 µM; active compounds read high
[4] = system: TRPC4 beta (transient receptor potential cation channel C4), mouse; experiment: potentiation of DAMGO EC20 TRPC4 response – cell-based, Fluo-4, HEK293 TRPC4beta/mu-opioid, confirmation (AID 2555;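 active = primary screen hit whose calcium fluorescence ratio, in both repeats, exceeds the weak agonist control mean by 3 SD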); conditions: DAMGO EC20, Fluo-4 calcium flux, at 10 µM; active compounds read high
[5] = molecular target: Short transient receptor potential channel 4 (Mus musculus) (UniProt Q9QUQ5); experiment: blockers of DAMGO-evoked TRPC4 calcium flux – cell-based, Fluo4, HEK293 TRPC4beta/mu-opioid, confirmation (AID 2636;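 active = calcium signal cut by more than 3 SD below the full-agonist control yet still positive, in both repeats and the earlier primary screen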); conditions: at 10 µM; active compounds read high
[6] = molecular target: Short transient receptor potential channel 4 (Mus musculus) (UniProt Q9QUQ5); experiment: blockers of DAMGO-evoked TRPC4 calcium flux – cell-based, second round, Fluo4, HEK293 TRPC4beta/mu-opioid, 1 µM, confirmation (AID 2637;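 active = calcium signal ratio cut to more than 3 SD under the fully stimulated control mean yet still positive, in both repeats and the primary screen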); conditions: at 1 µM; active compounds read high
[7] = molecular target: Short transient receptor potential channel 4 (Mus musculus) (UniProt Q9QUQ5); experiment: potentiation of DAMGO-evoked TRPC4 calcium signal – cell-based, HEK293 TRPC4/mu-opioid, Fluo-4 calcium, EC20 DAMGO, dose response (AID 434941;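 active = earlier screen potentiator hit that boosts the TRPC4 ion channel at some dose, with a dose response; inactive = no potentiation, no dose response, or not a prior hit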;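 also: calcium entry triggered by an EC20 dose of DAMGO at the co-expressed mu-opioid receptor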); conditions: HEK293 TRPC4/mu-opioid cells, Fluo-4 calcium fluorescence; series mostly up to 20 µM
[8] = molecular target: Short transient receptor potential channel 4 (Mus musculus) (UniProt Q9QUQ5); experiment: block of DAMGO-driven TRPC4 calcium entry – cell-based, HEK293 TRPC4/mu-opioid, Fluo-4 calcium, dose response (AID 434942); conditions: HEK293 TRPC4/mu-opioid cells, DAMGO-evoked Fluo-4 calcium ratio; series mostly up to 20 µM
[9] = molecular target: Short transient receptor potential channel 6 (Mus musculus) (UniProt Q61143); experiment: TRPC6 blockade by TRPC4 inhibitor hits – cell-based, HEK293, membrane potential dye, duplicate, selectivity assay for TRPC4 inhibitor project, confirmation (AID 434948;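 active = active in primary screen and both duplicates, each dropping signal beyond three positive-control SD with fluorescence still positive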); conditions: HEK293 TRPC6, membrane potential dye fluorescence, at 10 µM, stimulated with maximal-effect acetylcholine; active compounds read high
[10] = molecular target: Short transient receptor potential channel 6 (Mus musculus) (UniProt Q61143); experiment: TRPC6 opening by TRPC4 activator hits – cell-based, HEK293, membrane potential dye, duplicate, selectivity assay for TRPC4 activator project, confirmation (AID 434950;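 active = membrane potential signal rise above negative control mean plus 3 SD in both duplicates, also active in the earlier TRPC4 screen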;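 as to activation: 0% = buffer only wells and 100% = acetylcholine maximal-effect wells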); conditions: HEK293 TRPC6, membrane potential fluorescence, at 10 µM; activation: active compounds read high; outcome: activation
[11] = molecular target: Short transient receptor potential channel 6 (Mus musculus) (UniProt Q61143); experiment: positive modulators of mouse TRPC6 channel – HEK293 cells, membrane potential dye, duplicate, selectivity assay for TRPC4 potentiator project, confirmation (AID 434952;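 active = compound raising the membrane signal above positive-control mean plus 3 SD in both repeats, and a primary screen hit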); conditions: HEK293 TRPC6, membrane potential dye fluorescence, at 10 µM, maximal acetylcholine added after compound; active compounds read high
[12] = molecular target: Short transient receptor potential channel 4 (Mus musculus) (UniProt Q9QUQ5); experiment: calcium flux activators in TRPC4/5HT1a cells, counter-screen for TRPC4 activator project, cell-based, second counter screen, HEK293 TRPC4/5HT1a, Fluo-4 (AID 434977;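 active = calcium signal rise above buffer-control mean plus 5 SD in both duplicates, and also a hit in the primary screen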;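 as to activation: plate controls were assay buffer for no effect and maximal serotonin response for full effect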); conditions: Fluo-4 calcium flux, at 10 µM; active compounds read high
[13] = serotonin-gated TRPC4 signal block – cell-based, second counter screen, HEK293 TRPC4/5HT1a, Fluo-4, counter-screen for TRPC4 inhibitor project, confirmation (AID 434978;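 active = primary screen active whose calcium signal fell more than 3 SD beyond the full-serotonin control mean in both duplicate plates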;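 also: serotonin given first at submaximal then at maximal dose after compound preincubation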); conditions: Fluo-4 calcium flux, at 10 µM, serotonin added to trigger calcium flux; active compounds read high
[14] = system: TRPC4 (mouse), co-expressed with 5HT1a in HEK293; experiment: enhancement of serotonin-evoked TRPC4 response – cell-based, second counter screen, HEK293 TRPC4/5HT1a, Fluo-4, counter-screen for TRPC4 potentiator project, confirmation (AID 434979;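 active = signal rise over 3 SD above mean of control wells given weak agonist, in both repeats and first screen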); conditions: Fluo-4 calcium flux, at 10 µM, serotonin added at its EC20 dose; active compounds read high
[15] = nonspecific calcium rise without TRPC4 – cell-based, HEK293 mu-opioid receptor line, counter-screen for TRPC4 activator project, confirmation (AID 449723;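 active = hit in primary screen, with calcium signal over 5 SD above buffer well mean in both duplicates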;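 also: counter screen cells carry the mu-opioid receptor alone and lack TRPC4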); conditions: HEK293 mu-opioid cells, Fluo-4 calcium fluorescence, at 10 µM; active compounds read high
[16] = nonspecific potentiation of DAMGO calcium response – cell-based, HEK293 mu-opioid receptor line, counter-screen for TRPC4 allosteric potentiator project, confirmation (AID 449724;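 active = calcium signal rise more than 3 SD above the low-dose agonist control mean, in both duplicate plates and the primary screen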); conditions: HEK293 mu-opioid receptor cells, Fluo-4 calcium flux, at 10 µM, compound added before EC20 DAMGO stimulus; active compounds read high

Measured: activation

Sequence of Short transient receptor potential channel 4 (Mus musculus) (Q9QUQ5 whole entry, looked up): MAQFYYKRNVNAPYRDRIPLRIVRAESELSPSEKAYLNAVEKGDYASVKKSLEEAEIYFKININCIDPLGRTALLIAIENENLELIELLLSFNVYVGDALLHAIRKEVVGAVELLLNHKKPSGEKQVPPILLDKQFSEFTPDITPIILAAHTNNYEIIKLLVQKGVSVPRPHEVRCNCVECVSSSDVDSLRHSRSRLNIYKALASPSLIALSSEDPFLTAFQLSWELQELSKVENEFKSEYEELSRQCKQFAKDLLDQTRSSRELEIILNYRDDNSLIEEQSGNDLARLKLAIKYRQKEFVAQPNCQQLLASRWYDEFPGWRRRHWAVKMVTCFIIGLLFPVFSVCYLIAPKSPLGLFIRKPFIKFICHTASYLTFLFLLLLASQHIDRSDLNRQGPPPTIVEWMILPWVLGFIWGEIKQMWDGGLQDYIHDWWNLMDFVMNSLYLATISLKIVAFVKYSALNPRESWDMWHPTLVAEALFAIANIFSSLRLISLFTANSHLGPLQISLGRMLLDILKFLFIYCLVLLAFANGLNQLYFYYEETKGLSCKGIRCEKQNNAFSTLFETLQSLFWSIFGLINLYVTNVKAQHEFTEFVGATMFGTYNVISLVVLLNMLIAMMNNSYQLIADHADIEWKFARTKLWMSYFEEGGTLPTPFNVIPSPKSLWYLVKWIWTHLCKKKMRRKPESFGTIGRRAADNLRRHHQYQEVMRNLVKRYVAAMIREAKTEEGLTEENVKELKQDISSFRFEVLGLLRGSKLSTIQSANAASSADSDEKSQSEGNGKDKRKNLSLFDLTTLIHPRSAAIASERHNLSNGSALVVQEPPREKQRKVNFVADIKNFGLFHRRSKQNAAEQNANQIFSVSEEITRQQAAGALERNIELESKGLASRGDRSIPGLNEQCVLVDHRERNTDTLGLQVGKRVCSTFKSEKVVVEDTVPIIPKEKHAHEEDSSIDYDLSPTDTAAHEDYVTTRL
Sequence of Short transient receptor potential channel 6 (Mus musculus) (Q61143 whole entry, looked up): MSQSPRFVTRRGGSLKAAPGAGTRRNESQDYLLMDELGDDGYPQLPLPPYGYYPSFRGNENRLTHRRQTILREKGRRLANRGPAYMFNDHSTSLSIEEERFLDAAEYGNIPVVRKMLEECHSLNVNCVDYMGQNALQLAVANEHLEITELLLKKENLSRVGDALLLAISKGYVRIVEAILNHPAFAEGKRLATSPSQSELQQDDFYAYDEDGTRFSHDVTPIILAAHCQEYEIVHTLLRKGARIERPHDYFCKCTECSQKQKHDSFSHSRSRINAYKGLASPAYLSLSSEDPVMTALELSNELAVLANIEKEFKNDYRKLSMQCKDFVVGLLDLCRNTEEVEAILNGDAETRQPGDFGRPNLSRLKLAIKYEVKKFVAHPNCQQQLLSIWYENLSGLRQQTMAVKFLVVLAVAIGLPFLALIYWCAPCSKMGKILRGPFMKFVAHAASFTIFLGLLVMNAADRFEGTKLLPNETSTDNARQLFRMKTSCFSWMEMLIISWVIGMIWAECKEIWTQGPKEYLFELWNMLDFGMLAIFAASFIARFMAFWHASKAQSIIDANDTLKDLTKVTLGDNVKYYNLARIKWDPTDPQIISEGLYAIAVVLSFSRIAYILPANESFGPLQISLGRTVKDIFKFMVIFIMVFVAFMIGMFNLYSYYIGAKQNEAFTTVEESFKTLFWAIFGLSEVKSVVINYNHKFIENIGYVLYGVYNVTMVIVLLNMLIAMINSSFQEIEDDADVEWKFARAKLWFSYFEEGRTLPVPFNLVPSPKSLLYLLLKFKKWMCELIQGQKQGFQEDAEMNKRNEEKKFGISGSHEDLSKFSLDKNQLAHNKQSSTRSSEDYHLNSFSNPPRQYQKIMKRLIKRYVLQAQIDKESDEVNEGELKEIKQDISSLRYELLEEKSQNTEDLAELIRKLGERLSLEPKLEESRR

Fc1ccc(C(c2nnnn2Cc2cccs2)N2CCN(C3CCCCC3)CC2)cc1 (stereo not given)
active: [1] 251% | [2] 67% | [10] 60.5% | [12] 22.7%
inactive: [3] | [4] | [5] | [6] | [7] | [8] | [9] | [11] | [13] | [14] | [15] | [16]

COc1ccc(C(CNCC(=O)Nc2ccccc2F)N(C)C)cc1 (stereo not given)
inactive: [1] | [3] | [4] | [5] | [6] | [7] | [8] | [9] | [11] | [12] | [13] | [14] | [15] | [16]
active: [2] 105% | [10] 59%

Cc1ccc2[nH]c3c(=O)n(CCc4cnc[nH]4)cnc3c2c1
active: [1] 126% | [10] 27.5% | [12] 33.2%
inactive: [2] | [3] | [4] | [5] | [6] | [7] | [8] | [9] | [11] | [13] | [14] | [15] | [16]

CCCCC(=O)NNC(=S)NC(=O)c1ccc(C)cc1
active: [1] 240% | [12] 15%
inactive: [2] | [3] | [4] | [5] | [6] | [7] | [8] | [9] | [10] | [11] | [13] | [14] | [15] | [16]

O=C(COc1ccc(Br)cc1CNC1CCCC1)Nc1ccccc1
inactive: [2] | [3] | [4] | [5] | [6] | [7] | [8] | [9] | [11] | [12] | [13] | [14] | [15] | [16]
active: [1] 175% | [10] 29.5%

CCN1CCN(c2ccc(S(=O)(=O)N3CCCCC3)cc2NC(=O)C(C)Oc2ccc(F)cc2)CC1 (stereo not given)
active: [1] 185% | [10] 32.5% | [12] 9.95%
inactive: [2] | [3] | [4] | [5] | [6] | [7] | [8] | [9] | [11] | [13] | [14] | [15] | [16]

Cc1ccn2cc(CCNC(=O)C3CC=CCC3C(=O)O)nc2c1 (stereo not given)
inactive: [2] | [3] | [4] | [5] | [6] | [7] | [8] | [9] | [10] | [11] | [13] | [14] | [15] | [16]
active: [1] 135% | [12] 59.9%

CN(C)CCCN(C(=O)c1ccc(S(=O)(=O)N(C)C2CCCCC2)cc1)c1nc2ccc(F)cc2s1
active: [1] 155% | [12] 5.36%
inactive: [2] | [3] | [4] | [5] | [6] | [7] | [8] | [9] | [10] | [11] | [13] | [14] | [15] | [16]

COc1ccccc1C(=O)NNC(=S)NC(=O)c1cccs1
inactive: [2] | [3] | [4] | [5] | [6] | [7] | [8] | [9] | [10] | [11] | [13] | [14] | [16]
active: [1] 74% | [12] 59.6% | [15] 13.9%

O=S(=O)(c1ccccc1)c1nnn2c1nc(NC1CCN(Cc3ccccc3)CC1)c1cc(Cl)ccc12
active: [1] 64%
inactive: [2] | [3] | [4] | [5] | [6] | [7] | [8] | [9] | [10] | [11] | [12] | [13] | [14] | [15] | [16]

CN(C)CCN(C(=O)c1cccc2ccccc12)c1nc2cc3c(cc2s1)OCO3
inactive: [1] | [2] | [3] | [4] | [5] | [6] | [7] | [8] | [9] | [10] | [11] | [12] | [13] | [14] | [15] | [16]

Cc1cccc(NC(=S)NCC(c2cccnc2)N(C)C)c1 (stereo not given)
active: [1] 87% | [2] 115% | [10] 33.5%
inactive: [3] | [4] | [5] | [6] | [7] | [8] | [9] | [11] | [12] | [13] | [14] | [15] | [16]

O=C(NC(=S)NNC(=O)[C@H]1C[C@@H]1c1ccccc1)c1cccc(F)c1
inactive: [2] | [3] | [4] | [5] | [6] | [7] | [8] | [9] | [10] | [11] | [13] | [14] | [16]
active: [1] 213% | [12] 140% | [15] 30.6%

CN(C)C(CNC(=S)Nc1ccccc1)c1cccnc1 (stereo not given)
inactive: [3] | [4] | [5] | [6] | [7] | [8] | [9] | [11] | [12] | [13] | [14] | [15] | [16]
active: [1] 76% | [2] 82% | [10] 36%

COC(=O)[C@@]1(Cc2ccc(F)cc2)[C@H]2c3cc(C(=O)N(C)C)n(CCc4ccccn4)c3C[C@H]2CN1C(=O)c1ccccc1
inactive: [2] | [3] | [4] | [5] | [6] | [7] | [8] | [9] | [11] | [12] | [13] | [14] | [15] | [16]
active: [1] 136% | [10] 54%
